Active and inactive are the calls of the source. How the calls were made is not given here.

In PubChem BioAssay one finds inhibition data, which are given here for 22 compounds.

Chain of Pantothenate synthetase (Mycobacterium tuberculosis (strain ATCC 25618 / H37Rv)) (P9WIL5 whole entry, looked up): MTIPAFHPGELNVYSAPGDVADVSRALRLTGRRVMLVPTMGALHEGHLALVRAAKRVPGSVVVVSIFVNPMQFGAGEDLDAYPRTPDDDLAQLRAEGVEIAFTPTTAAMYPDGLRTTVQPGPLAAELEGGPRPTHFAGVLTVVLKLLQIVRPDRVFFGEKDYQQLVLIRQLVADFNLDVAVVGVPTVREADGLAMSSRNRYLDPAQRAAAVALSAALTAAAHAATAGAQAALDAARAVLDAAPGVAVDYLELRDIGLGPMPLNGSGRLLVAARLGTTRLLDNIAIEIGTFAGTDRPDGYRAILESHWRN

The assay has as its target Pantothenate synthetase (Mycobacterium tuberculosis (strain ATCC 25618 / H37Rv)) (UniProt P9WIL5). Put plainly: Coupled enzyme confirmation of inhibitors against recombinant Mtb PanC (AID 375).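 Further: 0% = full reaction with vehicle and 100% = no enzyme background.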 The following applies: coupled enzyme assay; at 10 µM, active compounds read high.
Take `CCOC(=O)c1cc2c(=O)n3ccccc3nc2n(CCCOC)c1=NC(=O)C(C)(C)C`: the inhibition was 4% (inactive).
Next, `CC(=O)[C@H]1CC[C@H]2[C@@H]3CCC4=CC(=O)CC[C@]4(C)[C@H]3[C@H](O)C[C@]12C`: 0% (inactive); `CCc1nnc(NC(=O)CSc2nc(-c3ccc(OC)cc3)ns2)s1`: 0% (inactive); `O=C(Nc1cccc(C(=O)N2CCOCC2)c1)c1cccnc1`: 0% (inactive).
The result for `O=c1n(CCCN2CCN(c3cccc(Cl)c3)CC2)nc2ccccn12` reads 0% (inactive).
Next, `CCOC(=O)c1[nH]c(C)c(C(=O)N2CCN(C(=O)c3ccco3)CC2)c1C`: 0% (inactive).
Regarding `Cc1cc(OCC(O)CN2CCN(CCO)CC2)ccc1C(C)C` (configuration not stated), the inhibition was 8% (inactive).
Next, `Cc1cccc(C)c1OCC(=O)Nc1cccc(NC(=O)c2ccco2)c1`: 12% (inactive); `COC(=O)CN(c1ccc2c(c1)OCO2)S(C)(=O)=O`: 4% (inactive); `CCC1CCCCN1CCCNC(=O)CC1Oc2ccc(C)cc2NC1=O` (configuration not stated): 0% (inactive).
Take `O=C(O)c1ccc(C2SCC(=O)N2Cc2ccccc2)cc1` (configuration not stated): the inhibition is 2% (inactive).
Next, `Cc1nc2cc(-n3ccc(=O)cc3)ccc2n1-c1ccccc1`: 2% (inactive); `C=CCC(NCc1ccco1)c1ccc(OC)cc1OC` (configuration not stated): 3% (inactive); `CCc1nn(CC(=O)NCCCN2CCc3ccccc3C2)c(=O)c2cc3sccc3n12`: 8% (inactive).
Consider `O=C1CC(c2ccco2)CC(O)=C1C=NCC1NCCc2ccccc21` (configuration not stated), for which the inhibition is 0% (inactive).
The result for `O=C(C1CCCO1)N1CCN(S(=O)(=O)c2ccccc2)CC1` (configuration not stated) reads 0% (inactive).
The result for `N#CC(C(=O)CCN1C(=O)C2CC=CCC2C1=O)c1nc2ccccc2[nH]1` (configuration not stated) reads 0% (inactive).
Next, `Cc1ccc(NC(=O)CSc2nnc(-c3ccncc3)n2C)cc1C`: 0% (inactive).
In the case of `CCCCn1c(CN2CCN(c3cccc(Cl)c3)CC2)nc2c1c(=O)n(C)c(=O)n2C`, the inhibition is 6% (inactive).
On to `COc1cc2c(cc1OC)-c1cc(Nc3ccc4c(c3)OCCO4)nc(=O)n1CC2`, for which the inhibition is 2% (inactive).
Next, `O=C(O)C1C2C=CC(O2)C1C(=O)NCc1ccc(Cl)cc1` (configuration not stated): 13% (inactive); `COc1ccc(OC)c(NC(=O)C2C3CC4OC(=O)C2C4C3)c1` (configuration not stated): 0% (inactive).

As a reminder, the inhibition is the percentage by which the read-out fell short of the control.
